# Screens deposited in PubChem BioAssay by National Center for Advancing Translational Sciences (NCATS).
# Compounds with a hit are over-represented: about 12% of the library has one in this group of screens.
# BAZ2B block – blocks human BAZ2B. Potency, µM (top dose mostly 114 µM), hits mostly inhibitors. 360,000 tested, 4.4% active. AlphaScreen BAZ2B-H3K14Ac peptide displacement. AID 504333. Q9UIF8; note: nearly all actives have a fitted effect of over 60% in size
#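 Multi-concentration screen (max 110 uM) measuring displacement of acetylated histone H3 peptide from BAZ2B by AlphaScreen, using 50 nM protein, 50 nM peptide and 10 ug/mL streptavidin donor plus Ni-chelate acceptor beads.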
# G9a block – blocks human histone lysine methyltransferase G9a. 350,000 tested, 8.8% active. G9a H3K9 monomethylation, AlphaScreen, 2 h. Potency, µM (top dose mostly 102 µM), usual class: inhibitors. Q96KQ7; note: nearly all actives have a fitted effect of over 75% in size
# Target sequence (Q96KQ7 913-1193 limits assumed): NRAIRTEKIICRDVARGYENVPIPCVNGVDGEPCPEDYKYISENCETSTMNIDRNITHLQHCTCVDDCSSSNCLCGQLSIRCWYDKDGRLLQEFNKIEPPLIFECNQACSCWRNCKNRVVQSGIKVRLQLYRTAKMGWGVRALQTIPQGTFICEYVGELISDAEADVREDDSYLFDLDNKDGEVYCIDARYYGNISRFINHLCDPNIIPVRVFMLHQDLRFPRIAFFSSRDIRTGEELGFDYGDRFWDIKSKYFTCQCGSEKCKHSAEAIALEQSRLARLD
#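 G9a (20 nM) preincubated 15 min RT with compounds, then 500 nM biotinylated H3K9 peptide and 20 uM SAM added; 2 h RT reaction. Monomethyl-H3K9 product detected by AlphaScreen with anti-H3K9me1 antibody, streptavidin donor and anti-rabbit IgG acceptor beads.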
# JMJD2A Tudor – inhibitors of human JMJD2A Tudor domain | AlphaScreen JMJD2A-Tudor / H3K4me3 peptide binding | Potency, µM (top dose mostly 114 µM), most hits filed as inhibitors | 390,000 tested, 4.4% active | AID 504339; note: nearly all actives have a fitted effect of over 50% in size
# HP1b binding inh – blocks HP1-beta chromodomain binding to methylated histone tails | P83916 | AlphaScreen HP1-beta / biotin-H3K9me3 peptide binding | Potency, µM (doses to about 114 µM), actives largely listed as inhibitors | 390,000 tested, 0.56% active | AID 540317; note: nearly all actives have a fitted effect of over 70% in size
# Target sequence (P83916 whole entry, looked up): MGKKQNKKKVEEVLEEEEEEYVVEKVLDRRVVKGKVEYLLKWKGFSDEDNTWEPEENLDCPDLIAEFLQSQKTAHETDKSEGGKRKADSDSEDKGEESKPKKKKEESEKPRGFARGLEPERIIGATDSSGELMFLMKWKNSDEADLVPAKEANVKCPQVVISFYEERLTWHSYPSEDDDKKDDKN
#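 HP1-beta protein (50 nM final) preincubated 30 min at room temperature with biotinylated H3(1-18)K9me3 peptide (50 nM) in PBS pH 7.4, 0.01% Tween-20, then compound added for 30 min. AlphaScreen streptavidin donor/nickel chelate acceptor beads (10 ug/mL final), 30 min dark, luminescence read.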
# Sfp inh – inhibitors of Bacillus subtilis Sfp phosphopantetheinyl transferase. Q9F4F7. Potency, µM, usual class: inhibitors. Biochemical Sfp PPTase activity, qHTS. 310,000 tested, 3.5% active;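 note: the enzyme is Sfp with the accession as filed and its product quenches rhodamine fluorescence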
#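 Fluorescence-quenching assay with 15 nM Sfp, 5 uM rhodamine-CoA and 12.5 uM BHQ-2-labelled ybbR peptide in pH 7.6 Hepes/MgCl2 buffer. Enzyme was pre-incubated with compound for 15 min at room temperature. Rate was taken from the 30-min fluorescence change (525/598 nm).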
# Numbers stand for hits; 0 = inactive; ? = inconclusive; - = no result given; [ ] = remark or other dose. Calls come from the whole dose curve; as a rule, active = well fitted curve in the direction sought with a large enough effect; inconclusive = small, poorly fitted or top-dose-only effect, or another doubt; inactive = no such curve, though single readings can be large; an effect the other way counts as inactive or inconclusive.
SMILES,BAZ2B block,G9a block,JMJD2A Tudor,HP1b binding inh,Sfp inh
O=C(C[n+]1ccccc1)N/N=C/c1c(F)cccc1Cl,56.2µM,0,0,0,0
COc1ccccc1CNS(=O)(=O)c1ccc(-c2cc(C(F)(F)F)on2)s1,0,0,0,0,-
COc1ccc(-c2nc3c(=O)n(C)c(=O)nc-3n(C)n2)cc1,-,-,0,0,-
CCc1cccc(C)c1NC(=O)CCS(=O)(=O)c1ccc2c(c1)oc(=O)n2C,0,10µM,79.4µM,?,-
COc1ccc2nc3oc(C(=O)N(C)c4ccc(Cl)cc4)cc3cc2c1,-,0,0,0,-
O=S(=O)(c1cccc(Cl)c1Cl)N1CCN(C(=S)NCCCN2CCOCC2)CC1,50.1µM,35.5µM,1.58µM,28.2µM,0
CCCS(=O)(=O)c1c(S(=O)(=O)CCC)c2c(N)cccn2c1C(=O)c1ccc(F)cc1,?,?,?,0,22µM
CCOC(=O)c1c(C)oc2nc(C)nc(N3CCN(c4cc(Cl)ccc4C)CC3)c12,?,?,0,0,-
O=C(NC(=S)Nc1ccccc1N1CCCC1)c1ccc([N+](=O)[O-])cc1,11µM,11µM,25µM,22µM,?
COC(=O)c1cn(CC(=O)N2C(C)CCCC2C)c2ccccc12 (configuration not stated),0,0,0,0,0
Cc1ccc(S(=O)(=O)Nc2nc(C)c(NC(=O)Nc3ccc(Cl)cc3Cl)s2)cc1,0,?,0,0,35.5µM
CC(C)c1ccc(Nc2c(-c3ccc(N(C)C)cc3)nc3cnccn23)cc1,0,0,?,0,-
O=C(O)c1ccc2c(=O)n(-c3ccc(F)c(Cl)c3)c(=S)[nH]c2c1,0,?,0,0,0
CCN(CC)CCn1c(=S)[nH]c2ccc(Cl)cc2c1=O,0,32µM,0,0,0
O=C(NCC(c1ccco1)N1CCc2ccccc21)c1cccc([N+](=O)[O-])c1 (configuration not stated),50µM,0[2.33 µM],56µM,0,-
CCc1cccc(NC(=O)CCNS(=O)(=O)c2ccc3c(c2)CCN3C(C)=O)c1,-,0,0,0,-
CCOC(=O)N1CCN(c2cc3[nH]c(=S)[nH]c3cc2F)CC1,0,2.2µM,45µM,0,0
O=C(CSc1nnc(NC(=O)C2CC(=O)N(c3ccc(F)cc3)C2)s1)NCc1ccco1 (configuration not stated),0,45µM,?,0,0
Cc1ccc(S(=O)(=O)NC2=C(N3CCN(Cc4ccccc4)CC3)C(=O)c3ccccc3C2=O)cc1,7.9µM,7.1µM,7.1µM,8.9µM,0
O=C(NCc1ccccc1)C1CCCN(S(=O)(=O)c2ccc(Br)cc2)C1 (configuration not stated),0,0,0,0,0
Cc1ccc(C(=O)NNC(=O)Cc2nc3nc(C)cc(C)n3n2)cc1,0,-,0,0,0
CC1=C/C(=C(\c2cc(C)c(O)c(Br)c2)c2ccccc2S(=O)(=O)O)C=C(Br)C1=O,20µM,14µM,?,28µM,45µM
COc1ccc(NC2=NC(=S)N(c3ccccc3C)C23CCCCC3)cc1,0,?,0,0,0
C/C(=N/NC(=O)CNc1ccc(C)cc1)c1ccc(Br)s1,0,35.5µM,?,0,0
COCCn1c(SCC(=O)NCc2ccc(F)cc2)nc2ccccc21,0,0,0,0,0
SMILES,BAZ2B block,G9a block,JMJD2A Tudor,HP1b binding inh,Sfp inh
COCCCNCCOCCOc1ccccc1-c1ccccc1,50µM,?,2.5µM,?,?
COC(=O)c1sc(NC(=O)c2ccc(Cn3cc(Cl)cn3)o2)c(C#N)c1C,0,7.94µM,?,0,15.8µM
O=C(Cn1c(-c2cccs2)cc2cc(Cl)ccc21)N1CCN(c2ccccc2)CC1,0,0,0,0,-
CCCSc1ncc(Cl)c(C(=O)Nc2sc3c(c2C(=O)OC)CCCC3)n1,0,0,0,0,-
Cc1cccc(C)c1NC(=O)CCCSc1nnc(N)s1,0,50µM,0,0,0
N#Cc1ccsc1NC(=O)c1cccc([N+](=O)[O-])c1,0,0,0,0,39.8µM
CCOc1ccccc1NC1c2ccccc2C(=O)N1Cc1ccco1 (configuration not stated),?,45µM,?,0,0
Cc1onc(-c2c(F)cccc2Cl)c1C(=O)Nc1cc(S(=O)(=O)N2CCCCC2)ccc1O,-,-,0,0,-
O=C(N/N=C/c1ccc(-c2ccccc2[N+](=O)[O-])o1)c1cncc(Br)c1,0,32µM,?,?,?
OCCn1ccc(-c2ccccc2OCc2ccc(F)cc2)n1,0,0,0,0,0
COc1cc(OC)c(C(=O)Nc2ncn[nH]2)cc1OC,-,-,50.1µM,0,-
Cc1ccc(NC(=O)/C(=C\c2ccc([N+](=O)[O-])cc2)NC(=O)c2ccccc2)cc1,0,0[0.0925 µM],0,0,0
COc1ccc(/C=C/C(=O)Nc2ccc(N3CCOCC3)cc2)cc1,0,0,0,0,0
Nc1nc(Cl)nc2c1ncn2C1OC(CO)C(O)C1F (configuration not stated),-,-,-,-,0
CC1(c2nnc(-c3ccccc3)o2)CC(c2cccc(Cl)c2)=NO1 (configuration not stated),0,0[12.7 µM],0,0,0
S=c1[nH]ncn1-c1ccccn1,?,?,20µM,?,22µM
Cn1c(SCc2cc(=O)n3cc(Br)ccc3n2)nnc1C1COc2ccccc2O1 (configuration not stated),?,0,50.1µM,0,0
CSCc1ccc(C(=O)N2CCCC(Nc3ccc4c(c3)OCCO4)C2)o1 (configuration not stated),0,79.4µM,0,0,0
CCOC(=O)CCN1C(=O)[C@H]2[C@H]3[C@H](O)[C@H](O)C/C(=N/O[C@@H]4O[C@@H](COC(C)=O)[C@@H](OC(C)=O)[C@@H](OC(C)=O)[C@H]4OC(C)=O)[C@H]3CC[C@@H]2C1=O,-,-,-,-,0
CCOC(=O)CC(=O)CSc1nc2c(cc1C#N)CCCCC2,0,7.9µM,50µM,0,?
COc1c2c(nc3ccccc13)O[C@H]([C@@](C)(O)CO)C2,-,0[21.5 µM],-,-,0
Cc1cccc(C)c1OCc1nnc(SCC(=O)Nc2cccc(C(=O)N3CCOCC3)c2)n1C,0,0,?,0,0
C=N[C@H](C(=O)N[C@@H]1C(=O)N2[C@@H]1SC(C)(C)[C@@H]2C(=O)O)c1ccccc1,-,0[21.5 µM],-,-,0
Cc1cccn2c(Nc3ccccc3)c(-c3cccs3)nc12,0,0,?,0,-
Cc1cc(C)cc(C(=O)NN2CCN(C)CC2)c1,0,0[12.7 µM],22.4µM,0,0
SMILES,BAZ2B block,G9a block,JMJD2A Tudor,HP1b binding inh,Sfp inh
Nc1ccc(N(c2ccccc2)c2ccc(N)cc2)cc1,25µM,1.3µM,16µM,40µM,0
COC(=O)c1ccccc1NC(=O)Cn1c(CCC(=O)O)ccc1-c1cccs1,0,?,0,0,56µM
CCC1(C)Cc2c(C#N)c(N)sc(=S)c2CO1 (configuration not stated),?,?,?,?,13µM
COc1ccc(C(=O)NNC(=O)C(=O)N2CCCCC2)cc1OC,0,?,25µM,0,0
Cc1cc(/C=C2\SC(=S)NC2=O)c(C)n1-c1ccc(O)cc1,40µM,-,0[11.4 µM],?,45µM
OCCN(Cc1ccccc1)CC(O)COc1ccc(-c2ccccc2)cc1 (configuration not stated),?,0[12.7 µM],0,0,50.1µM
